{
  "source": "PubChem BioAssay (NCI)",
  "note": "This is part of a sample that, as a whole, favours compounds with a hit. Of some 83,000 tested, about 20% had one in any assay.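 For each line, cells grew in 96-well plates with the test compound present at a single concentration for 48 hours.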 Unmarked numbers belong to inactive results. Activity calls are given as the source filed them. How the source made its calls: active means growth percent below 10; inactive means the rest.",
  "data": [
    {"system": "MDA-MB-468 breast", "test": "NCI-60 one-dose screen, 48 h (100 = growth as untreated, 0 = no growth, -100 = all killed)", "conditions": "10 µM unless noted", "values": [
      {"molecule": "COc1cc2cc3c(nc2cc1OC)CCN3Cc1ccc(NC(=O)Nc2ccc(F)cc2F)cc1", "growth": "45.6%"},
      {"molecule": "CC1=NN(c2ccccc2)C(=O)/C1=C\\N1CC(=O)NC1=S", "growth": "101%"},
      {"molecule": "O=C1Nc2ccc3c(c2/C1=C\\c1cc2c(cc1Br)OCO2)OCO3", "growth": "-11.9% (active)"},
      {"molecule": "COc1ccc(/C=C2\\CS(=O)(=O)C/C(=C\\c3ccc(OC)cc3)C2=O)cc1", "growth": "-85.3% (active)"},
      {"molecule": "O=C(NNC(=O)c1ccc(NC(=O)c2ccccn2)cc1)Nc1ccc2ccccc2c1", "growth": "119%"},
      {"molecule": "Fc1ccc(-c2nn(-c3ccccc3)cc2-c2nc3ccccc3o2)cc1", "growth": "-21.2% (active)"},
      {"molecule": "Cc1cc2nc3c4cc(C#N)ccc4n(CCN(C)C)c3nc2cc1C", "growth": "-41.7% (active)"},
      {"molecule": "O=C(Nc1ccc(-n2cc(-c3ccncc3)c(-c3ccc(Cl)c(O)c3)n2)cc1)c1cc(C(F)(F)F)cc(C(F)(F)F)c1", "growth": "71.9%"},
      {"molecule": "CCOC(=O)C(CCC#N)(CCC#N)C(=O)OCC", "growth": "99.9%"},
      {"molecule": "Nc1ccc2c(c1Br)Cc1ccccc1-2", "growth": "111%"},
      {"molecule": "CCOC(=O)Cn1c(=O)c2sc3ncccc3c2n2nnc(-c3ccccc3)c12", "growth": "119%"},
      {"molecule": "COc1ccc(-c2ccc3c4c(cccc24)C(=O)N(N2C(=O)c4cccc5cccc(c45)C2=O)C3=O)cc1", "growth": "96.5%"},
      {"molecule": "ClCCOCCn1cnc2c(Cl)nc(Cl)nc21", "growth": "-35.7% (active)"},
      {"molecule": "COc1cccc(-c2nc3sccn3c2-c2ccnc(NCCCNS(=O)(=O)c3ccccc3)c2)c1", "growth": "1.62% (active)"},
      {"molecule": "COc1cc(-c2nc3ccc(C)cc3[nH]2)ccc1OCc1nnc(-c2ccc(CC(C)C)cc2)o1", "growth": "116%"},
      {"molecule": "C#CC#CC#CC#CC#CC#CC#CC#CC[C@@H]1OC[C@@H](COC(=O)O[C@@H](C(=O)O[C@H]2C[C@@]3(O)[C@@H](OC(=O)c4ccccc4)[C@@H]4[C@]5(OC(C)=O)CO[C@@H]5C[C@H](O)[C@@]4(C)C(=O)[C@H](OC(C)=O)C(=C2C)C3(C)C)[C@@H](NC(=O)c2ccccc2)c2ccccc2)O1", "growth": "-4.7% (active)"},
      {"molecule": "Cc1ccc(N)cc1[N+](=O)[O-]", "growth": "115%"},
      {"molecule": "O=C1NC(=O)C(Cc2ccc(OCc3ccc(-c4cc(F)c(F)c(F)c4)cc3)cc2)S1", "note": "(configuration not stated)", "growth": "53.4%"},
      {"molecule": "NCCNc1nc2ccccc2c2c(=O)c3cccc(F)c3sc12", "growth": "70.6%"},
      {"molecule": "C=CCn1c(SCC(=O)c2ccc(Br)cc2)nnc1-c1c[nH]c2ccccc12", "growth": "86.9%"},
      {"molecule": "Cc1ccccc1NC(=O)c1sc2nc3c(cc2c1N)C(=O)CCC3", "growth": "-4.56% (active)"},
      {"molecule": "O=C1/C(=C/N2N=C(c3ccc(Cl)cc3)CC2c2ccccc2O)SC(=S)N1c1cccc(C(F)(F)F)c1", "note": "(configuration not stated)", "growth": "62.2%"},
      {"molecule": "O=S(=O)(OCCOS(=O)(=O)c1ccccc1)c1ccccc1", "growth": "95%"},
      {"molecule": "O=C1/C(=C/N2N=C(c3ccc4ccccc4c3)CC2c2ccccc2O)SC(=S)N1c1cccnc1", "note": "(configuration not stated)", "growth": "7.52% (active)"},
      {"molecule": "CSc1nc(NCc2ccccc2)c(C#N)c(-c2cccc([N+](=O)[O-])c2)n1", "growth": "110%"},
      {"molecule": "Clc1ccc2c(NCCN3CCN(c4ccnc(N5CCCC5)n4)CC3)ccnc2c1", "growth": "-4.71% (active)"},
      {"molecule": "Cc1[nH]c(C(=O)Nc2ccccc2OC2CCNCC2)c(Cl)c1Cl", "growth": "16.2%"},
      {"molecule": "O=C1/C(=C/c2cccc(Cl)c2)CCc2ccccc21", "growth": "93.5%"},
      {"molecule": "Cc1cc2c(C(C)C)c(O)c(O)c(C=NCc3ccoc3)c2c(O)c1-c1c(C)cc2c(C(C)C)c(O)c(O)c(C=NCc3ccco3)c2c1O", "growth": "61%"},
      {"molecule": "COc1ccc(-c2nn(-c3ccc(NC(=O)c4cc(C(F)(F)F)cc(C(F)(F)F)c4)cc3)cc2-c2ccncc2)cc1Cl", "growth": "77.1%"},
      {"molecule": "Brc1ccc(Nc2nc(Nc3cnc4ccccc4c3)c3[nH]cnc3n2)cc1", "growth": "65.5%"},
      {"molecule": "C=CCNC(=O)Cc1c(-c2ccc(OC)cc2)oc2c(OC)c3c(c(OC)c12)OCO3", "growth": "94.9%"},
      {"molecule": "COc1cc(/C=C2\\C(=O)N(CC(O)COc3cc(O)c4c(=O)cc(-c5ccccc5)oc4c3)c3ccccc32)cc(OC)c1O", "note": "(configuration not stated)", "growth": "74.3%"},
      {"molecule": "O=C(O)COc1ccc(Cl)cc1C1CCCCC1", "growth": "97.6%"},
      {"molecule": "Cc1ccc(-c2cc3nc(C(Cl)Cl)nc(-c4ccccc4C)n3n2)cc1", "growth": "49.8%"},
      {"molecule": "COc1ccc(-n2c(C)cc(-c3ccccc3)c2C)cc1", "growth": "-6.9% (active)"},
      {"molecule": "CC1=C(C(=O)Nc2ccccc2)C(c2ccc3c(c2)OCCO3)NC(=O)N1", "note": "(configuration not stated)", "growth": "106%"}
    ]}
  ]
}
